Assay results published in PubChem BioAssay (NCI).
About 83,000 compounds went through this panel and 20% of them were active in at least one assay; those are over-represented in the sample as a whole.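 In brief: 96-well plates, 48 h treatment, single concentration, percent growth endpoint.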 Activity calls are given as the source filed them. Rule for the calls: active = growth percent below 10; inactive = the rest.

Key:
Assay in all cases: NCI-60 one-dose screen, 48 h (100 = growth as untreated, 0 = no growth, -100 = all killed)
Settings in all cases: 10 µM unless noted
SK-MEL-2 melanoma = tested on: SK-MEL-2 melanoma
EKVX NSCLC = tested on: EKVX NSCLC
SN12C renal = tested on: SN12C renal
UO-31 renal = tested on: UO-31 renal
TK-10 renal = tested on: TK-10 renal
ACHN renal = tested on: ACHN renal
A498 renal = tested on: A498 renal
CCRF-CEM leukemia = tested on: CCRF-CEM leukemia
SR leukemia = tested on: SR leukemia
RPMI-8226 leukemia = tested on: RPMI-8226 leukemia
OVCAR-8 ovarian = tested on: OVCAR-8 ovarian
OVCAR-5 ovarian = tested on: OVCAR-5 ovarian
OVCAR-4 ovarian = tested on: OVCAR-4 ovarian
SK-OV-3 ovarian = tested on: SK-OV-3 ovarian
IGROV1 ovarian = tested on: IGROV1 ovarian
OVCAR-3 ovarian = tested on: OVCAR-3 ovarian
HS 578T breast = tested on: HS 578T breast
NCI/ADR-RES ovarian = tested on: NCI/ADR-RES ovarian
T-47D breast = tested on: T-47D breast
MOLT-4 leukemia = tested on: MOLT-4 leukemia

Measured: growth

CCOC(=O)CC[C@H](NC(=O)c1ccc(NC)c2ccccc12)C(=O)OCC
inactive: SK-MEL-2 melanoma 106% | EKVX NSCLC 89.4% | SN12C renal 90.3% | UO-31 renal 93.8% | TK-10 renal 90.6% | ACHN renal 98.8% | A498 renal 91% | CCRF-CEM leukemia 91.2% | SR leukemia 101% | RPMI-8226 leukemia 91.2% | OVCAR-8 ovarian 94.7% | OVCAR-5 ovarian 101% | OVCAR-4 ovarian 104% | SK-OV-3 ovarian 92.8% | IGROV1 ovarian 105% | OVCAR-3 ovarian 102% | HS 578T breast 105% | NCI/ADR-RES ovarian 104% | T-47D breast 93.8%

COc1cccc(C(=O)OCCn2nc3c4c(cccc42)C(=O)c2ccccc2-3)c1O
inactive: SK-MEL-2 melanoma 78.7% | EKVX NSCLC 56.1% | SN12C renal 41.5% | UO-31 renal 62.6% | TK-10 renal 85.5% | ACHN renal 56.6% | A498 renal 81.7% | CCRF-CEM leukemia 18.3% | MOLT-4 leukemia 29.7% | SR leukemia 21.2% | RPMI-8226 leukemia 30% | OVCAR-8 ovarian 56.7% | OVCAR-5 ovarian 69.3% | OVCAR-4 ovarian 59.8% | SK-OV-3 ovarian 120% | HS 578T breast 20.1% | NCI/ADR-RES ovarian 22.5% | T-47D breast 40.8%
active: OVCAR-3 ovarian 3.88%

COc1ccc(C2C(c3ccccc3)C(=O)N2c2cc(OC)c(OC)c(OC)c2)cc1I (stereo unspecified)
active: A498 renal -2.63% | CCRF-CEM leukemia 7.6% | MOLT-4 leukemia 7.85% | SR leukemia 8.89% | RPMI-8226 leukemia -9.86% | SK-OV-3 ovarian 6.66% | NCI/ADR-RES ovarian 9.97%
inactive: SK-MEL-2 melanoma 56.3% | EKVX NSCLC 61.9% | SN12C renal 33% | UO-31 renal 18.7% | TK-10 renal 75.1% | ACHN renal 26.5% | OVCAR-8 ovarian 16.7% | OVCAR-5 ovarian 35.9% | OVCAR-4 ovarian 39.8% | OVCAR-3 ovarian 12% | HS 578T breast 22.1% | T-47D breast 69.7%

C=C(C)[C@@H]1CC[C@]2(C(=O)N=C=S)CC[C@]3(C)[C@H](CC[C@@H]4[C@@]5(C)CCC(=O)C(C)(C)[C@@H]5CC[C@]43C)[C@@H]12
inactive: SK-MEL-2 melanoma 27.3% | EKVX NSCLC 32.4% | SN12C renal 19.2% | UO-31 renal 34.8% | TK-10 renal 42.3% | ACHN renal 27.6% | A498 renal 25.3% | CCRF-CEM leukemia 28.1% | MOLT-4 leukemia 25.6% | SR leukemia 27.6% | RPMI-8226 leukemia 16.1% | OVCAR-8 ovarian 24.3% | OVCAR-5 ovarian 49.1% | OVCAR-4 ovarian 31.4% | SK-OV-3 ovarian 14.7% | OVCAR-3 ovarian 25.7% | HS 578T breast 33% | NCI/ADR-RES ovarian 28.2% | T-47D breast 18.1%

CC(=O)c1cc2c(N)c(C(=O)Nc3ccccn3)sc2nc1C
inactive: SK-MEL-2 melanoma 53.6% | EKVX NSCLC 74.7% | SN12C renal 92.7% | UO-31 renal 86.7% | TK-10 renal 90.8% | ACHN renal 98.9% | A498 renal 30.3% | CCRF-CEM leukemia 102% | MOLT-4 leukemia 98.2% | SR leukemia 69.2% | RPMI-8226 leukemia 99.2% | OVCAR-8 ovarian 103% | OVCAR-5 ovarian 89.4% | OVCAR-4 ovarian 99.4% | SK-OV-3 ovarian 48.3% | OVCAR-3 ovarian 92.2% | HS 578T breast 74.2% | NCI/ADR-RES ovarian 94.7% | T-47D breast 94.5%

Cc1[nH]c(N=Nc2ccccc2)nc1N=Nc1ccccc1
inactive: SK-MEL-2 melanoma 39.8% | EKVX NSCLC 20.5% | SN12C renal 39.2% | TK-10 renal 13.1% | A498 renal 35% | MOLT-4 leukemia 13.8% | SR leukemia 23.1% | OVCAR-8 ovarian 14.7% | OVCAR-5 ovarian 18.8% | OVCAR-4 ovarian 30.3% | SK-OV-3 ovarian 39% | OVCAR-3 ovarian 33.2% | HS 578T breast 61.5% | T-47D breast 30.5%
active: UO-31 renal -22% | ACHN renal 7.3% | CCRF-CEM leukemia -24.1% | RPMI-8226 leukemia -2.66% | NCI/ADR-RES ovarian 0.979%

COc1ccc(NC(=O)Nc2ccc(Nc3nc(C)cc(Nc4ccc(C)cc4)n3)cc2)cc1
inactive: A498 renal 107% | SK-OV-3 ovarian 69%
active: SK-MEL-2 melanoma -61.9% | EKVX NSCLC -70.9% | SN12C renal -71% | UO-31 renal -90.5% | TK-10 renal -95.9% | ACHN renal -99.6% | CCRF-CEM leukemia -7.9% | MOLT-4 leukemia -35.3% | SR leukemia -37.1% | RPMI-8226 leukemia -45.9% | OVCAR-8 ovarian -56.6% | OVCAR-5 ovarian -85.7% | OVCAR-4 ovarian -87.1% | OVCAR-3 ovarian -95.5% | HS 578T breast -21.6% | NCI/ADR-RES ovarian -56.3% | T-47D breast -60.1%

C[C@]12CC[C@@H]3c4ccc(O)cc4CC[C@H]3[C@@H]1C[C@H](O)C2
inactive: SK-MEL-2 melanoma 82.4% | EKVX NSCLC 44% | SN12C renal 71.6% | UO-31 renal 71.4% | TK-10 renal 96.4% | ACHN renal 99.7% | A498 renal 44.6% | CCRF-CEM leukemia 52.7% | MOLT-4 leukemia 47.5% | SR leukemia 25.4% | RPMI-8226 leukemia 79.7% | OVCAR-8 ovarian 82.7% | OVCAR-5 ovarian 116% | OVCAR-4 ovarian 87% | SK-OV-3 ovarian 82.7% | OVCAR-3 ovarian 73.2% | HS 578T breast 57.6% | NCI/ADR-RES ovarian 70.9% | T-47D breast 96.9%

Cc1ccc(-c2nc(C#N)c(S(=O)(=O)N(C)CCO)o2)cc1
inactive: SK-MEL-2 melanoma 80.4% | EKVX NSCLC 107% | SN12C renal 51% | UO-31 renal 78.4% | TK-10 renal 116% | ACHN renal 60.7% | A498 renal 114% | SR leukemia 10.8% | RPMI-8226 leukemia 27.7% | OVCAR-8 ovarian 67.4% | OVCAR-5 ovarian 92% | OVCAR-4 ovarian 105% | SK-OV-3 ovarian 102% | OVCAR-3 ovarian 42.3% | HS 578T breast 99.3% | NCI/ADR-RES ovarian 96.7% | T-47D breast 67.3%
active: CCRF-CEM leukemia 2.67% | MOLT-4 leukemia 7.32%

COc1ccc(/C=C(/C(=O)N2CCCC2)c2cc(OC)c(OC)c(OC)c2)cc1
inactive: SK-MEL-2 melanoma 64.3% | EKVX NSCLC 73.1% | SN12C renal 48.1% | UO-31 renal 44.5% | TK-10 renal 71.3% | ACHN renal 54.5% | A498 renal 13.4% | CCRF-CEM leukemia 14% | MOLT-4 leukemia 32.6% | SR leukemia 19.7% | OVCAR-8 ovarian 40% | OVCAR-5 ovarian 63.1% | OVCAR-4 ovarian 68.9% | SK-OV-3 ovarian 22.3% | HS 578T breast 27.8% | NCI/ADR-RES ovarian 22% | T-47D breast 42.4%
active: RPMI-8226 leukemia 8.53% | OVCAR-3 ovarian 5.36%

Cc1cccc(NC(=O)c2sc3nc4c(cc3c2N)CN(Cc2ccccc2)CC4)c1C
active: A498 renal -0.165% | OVCAR-3 ovarian -21.3%
inactive: SK-MEL-2 melanoma 30.3% | EKVX NSCLC 44.1% | SN12C renal 43.6% | UO-31 renal 51% | TK-10 renal 59% | ACHN renal 52.9% | CCRF-CEM leukemia 13.9% | MOLT-4 leukemia 22.5% | SR leukemia 25.5% | RPMI-8226 leukemia 26.8% | OVCAR-8 ovarian 34.3% | OVCAR-5 ovarian 57.4% | OVCAR-4 ovarian 61.7% | SK-OV-3 ovarian 42.2% | HS 578T breast 30.8% | NCI/ADR-RES ovarian 20.2%

NS(=O)(=O)c1ccc(-n2ncc(NC(=O)Nc3ccc(S(=O)(=O)Nc4nccs4)cc3)c2-c2ccccc2)cc1
inactive: SK-MEL-2 melanoma 93.2% | EKVX NSCLC 100% | SN12C renal 98.8% | UO-31 renal 97.5% | TK-10 renal 95.9% | ACHN renal 96.5% | A498 renal 112% | CCRF-CEM leukemia 97.7% | MOLT-4 leukemia 100% | SR leukemia 103% | RPMI-8226 leukemia 103% | OVCAR-8 ovarian 102% | OVCAR-5 ovarian 99% | OVCAR-4 ovarian 101% | SK-OV-3 ovarian 99.5% | OVCAR-3 ovarian 111% | HS 578T breast 102% | T-47D breast 94.2%

COc1cc(C2=NN(C=O)C(c3cccc(Nc4ccnc5cc(C(F)(F)F)ccc45)c3)C2)cc(OC)c1OC (stereo unspecified)
inactive: SK-MEL-2 melanoma 70.7% | EKVX NSCLC 61.5% | SN12C renal 62.4% | UO-31 renal 37.6% | TK-10 renal 46.5% | ACHN renal 65.5% | A498 renal 65.4% | CCRF-CEM leukemia 37.5% | MOLT-4 leukemia 21.5% | SR leukemia 32.3% | RPMI-8226 leukemia 27% | OVCAR-8 ovarian 61.9% | OVCAR-5 ovarian 102% | OVCAR-4 ovarian 59.1% | SK-OV-3 ovarian 81.6% | OVCAR-3 ovarian 54.6% | HS 578T breast 87.5% | NCI/ADR-RES ovarian 55.3% | T-47D breast 43.6%

COC(=O)c1cncc(C(=O)Nc2ccc(-n3cnc4ccccc43)cc2)c1
inactive: SK-MEL-2 melanoma 105% | EKVX NSCLC 100% | SN12C renal 101% | UO-31 renal 93.8% | TK-10 renal 96.2% | ACHN renal 90.4% | A498 renal 88.3% | CCRF-CEM leukemia 98% | SR leukemia 75.4% | RPMI-8226 leukemia 74.5% | OVCAR-8 ovarian 97.2% | OVCAR-5 ovarian 101% | OVCAR-4 ovarian 107% | SK-OV-3 ovarian 108% | IGROV1 ovarian 90.5% | OVCAR-3 ovarian 108% | HS 578T breast 107% | NCI/ADR-RES ovarian 94.9% | T-47D breast 74.8%

Cc1cc2ccccc2c[n+]1CC(=O)c1ccc(-c2ccccc2)cc1
active: OVCAR-4 ovarian 9.69%
inactive: SK-MEL-2 melanoma 84.3% | EKVX NSCLC 54.8% | SN12C renal 55.4% | UO-31 renal 61.5% | TK-10 renal 68.5% | ACHN renal 79.4% | A498 renal 56.5% | CCRF-CEM leukemia 53.4% | MOLT-4 leukemia 49.3% | SR leukemia 54.7% | RPMI-8226 leukemia 19.6% | OVCAR-8 ovarian 43.8% | OVCAR-5 ovarian 73.1% | SK-OV-3 ovarian 64.1% | OVCAR-3 ovarian 31.9% | HS 578T breast 83.5% | NCI/ADR-RES ovarian 101% | T-47D breast 38.2%

NC(N)=NC(N)=Nc1cc2ccccc2c2ccccc12
inactive: EKVX NSCLC 58% | SN12C renal 35.4% | UO-31 renal 32.6% | TK-10 renal 20.8% | ACHN renal 22.9% | A498 renal 26% | CCRF-CEM leukemia 38.6% | OVCAR-8 ovarian 45% | OVCAR-5 ovarian 57.3% | OVCAR-4 ovarian 45.8% | SK-OV-3 ovarian 59.8% | IGROV1 ovarian 17.2% | OVCAR-3 ovarian 63.2% | HS 578T breast 46.5% | NCI/ADR-RES ovarian 80.4%
active: SK-MEL-2 melanoma 5.61% | SR leukemia -2.98% | RPMI-8226 leukemia -15.4%
